In PubChem BioAssay (NCI):
“And” between values parts separate entries of the source, which are not always exact repeats. Equal entries are not always repeated. About 83,000 compounds went through this panel and 20% of them were active in at least one assay; those are over-represented in the sample as a whole.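 Activity criterion: percent growth below 10, measured after cells in 96-well plates were exposed to a single compound concentration for 48 hours.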 The source made the active and inactive calls.

What was measured:
Experiment in all cases: NCI-60 one-dose screen, 48 h (100 = growth as untreated, 0 = no growth, -100 = all killed)
[1] = system: T-47D breast
[2] = system: BT-549 breast
[3] = system: MDA-MB-435 melanoma
[4] = system: SW-620 colon; details: 10 µM unless noted
[5] = system: MCF7 breast
[6] = system: HCT-116 colon
[7] = system: HCC-2998 colon
[8] = system: KM12 colon

Measured: growth

O=c1[nH]c(=O)c2[nH]c(=O)[nH]c2[nH]1
inactive: [1]; 10 µM unless noted 103% | [2]; 10 µM unless noted 90.8% | [3]; 10 µM unless noted 100% | [4] 94.3% | [5]; 10 µM unless noted 92.1% | [6]; 10 µM unless noted 94.6% | [7]; 10 µM unless noted 107% | [8]; 10 µM unless noted 104%

CCOC(=O)CN1CCC(C(=O)OCC)CC1
inactive: [1]; 10 µM unless noted 102% | [2]; 10 µM unless noted 105% | [3]; 10 µM unless noted 114% | [4] 108% | [5]; 10 µM unless noted 103% | [6]; 10 µM unless noted 98.1% | [7]; 10 µM unless noted 103% | [8]; 10 µM unless noted 109%

CS(=O)(=O)c1nsc(N)n1
inactive: [1]; 10 µM unless noted 95% | [2]; 10 µM unless noted 107% | [3]; 10 µM unless noted 107% | [4] 100% | [5]; 10 µM unless noted 99.8% | [6]; 10 µM unless noted 103% | [7]; 10 µM unless noted 98.4% | [8]; 10 µM unless noted 105%

O=c1ccn2c(n1)OC1CC2OC1COC(c1ccccc1)(c1ccccc1)c1ccccc1 (stereo not drawn)
inactive: [1]; 10 µM 109% | [1]; 100 µM 102% | [2]; 10 µM 123% | [2]; 100 µM 88.4% | [3]; 10 µM 103% | [5]; 10 µM 95.4% | [5]; 100 µM 46.7% | [6]; 10 µM 101% | [6]; 100 µM 40.1% | [7]; 10 µM 106% | [7]; 100 µM 100% | [8]; 10 µM 117% | [8]; 100 µM 96.3%
active: [3]; 100 µM -4.08%

C#CCOC(=O)C(N)CS (stereo not drawn)
inactive: [1]; 10 µM unless noted 119% | [2]; 10 µM unless noted 108% | [3]; 10 µM unless noted 96.6% | [4] 97.1% | [5]; 10 µM 93% | [5]; 100 µM 90.4% and 76.4% | [6]; 10 µM unless noted 101% | [7]; 10 µM unless noted 107% | [8]; 10 µM unless noted 102%

Nc1nc(N)c2cc(S(=O)(=O)c3ccccc3)ccc2n1
inactive: [1]; 10 µM unless noted 72.7% and 59% | [2]; 10 µM unless noted 81.4% and 54.6% | [3]; 10 µM unless noted 33.5% and 31% | [4] 21.8% and 25.3% | [5]; 10 µM unless noted 40.2% and 29.5% | [6]; 10 µM unless noted 16.3% and 13.4% | [7]; 10 µM unless noted 30.6% | [8]; 10 µM unless noted 32.5% and 28.7%

Cc1cc2ccccc2c2cc3ccccc3cc12
inactive: [1]; 10 µM unless noted 48% | [2]; 10 µM unless noted 93.7% | [3]; 10 µM unless noted 100% | [4] 90% | [5]; 10 µM unless noted 33.8% | [6]; 10 µM unless noted 93.8% | [7]; 10 µM unless noted 92.5% | [8]; 10 µM unless noted 82.1%

COc1ccc(/C=N/NC(N)=S)cc1
inactive: [1]; 10 µM unless noted 85.6% | [2]; 10 µM unless noted 104% | [3]; 10 µM unless noted 100% | [4] 125% | [5]; 10 µM unless noted 103% | [6]; 10 µM unless noted 89.3% | [7]; 10 µM unless noted 90.7% | [8]; 10 µM unless noted 119%

CC(C)(C)OC(=O)c1ccc(NCc2cc(O)ccc2O)cc1
active: [1]; 10 µM unless noted -67.5% | [2]; 10 µM unless noted -17.6% | [8]; 10 µM unless noted 8.14%
inactive: [3]; 10 µM unless noted 20% | [4] 18.9% | [5]; 10 µM unless noted 29.5% | [6]; 10 µM unless noted 36.2% | [7]; 10 µM unless noted 113%

Nc1[nH][nH]c(=O)c1N=Nc1ccccc1
inactive: [1]; 10 µM unless noted 113% and 102% | [2]; 10 µM unless noted 101% and 133% | [3]; 10 µM unless noted 103% and 99.7% | [4] 97.5% and 114% | [5]; 10 µM unless noted 92.9% and 94.5% | [6]; 10 µM unless noted 104% and 102% | [7]; 10 µM unless noted 97.9% and 104% | [8]; 10 µM unless noted 105% and 106%

O=C(c1ccccc1)C1(Br)CCCCC1
inactive: [1]; 10 µM unless noted 94.7% | [2]; 10 µM unless noted 105% | [3]; 10 µM unless noted 105% | [4] 105% | [5]; 10 µM unless noted 96% | [6]; 10 µM unless noted 104% | [7]; 10 µM unless noted 101% | [8]; 10 µM unless noted 104%

CN(C)c1ccc(C(=N)c2ccc(N(C)C)cc2)cc1
active: [3]; 10 µM unless noted -7.96% and -36.7%
10.1% (inactive) and 2.28% (active): [5]; 10 µM unless noted
inactive: [1]; 10 µM unless noted 16.9% and 33.1% | [2]; 10 µM unless noted 70.1% and 40.6% | [6]; 10 µM unless noted 18.5% and 11.9% | [7]; 10 µM unless noted 52.4% and 48% | [8]; 10 µM unless noted 14.4% and 18.7%
9.98% (active) and 17.7% (inactive): [4]

COc1cc2oc3cc(=O)cc4oc(-c5ccccc5)cc(c2c2c1CCC(c1ccccc1)O2)c43 (stereo not drawn)
19.2% (inactive) and 3.41% (active): [5]; 100 µM
inactive: [1]; 10 µM unless noted 55.8% | [2]; 10 µM unless noted 78.8% | [3]; 10 µM unless noted 69.2% | [4] 100% | [5]; 10 µM 30% | [6]; 10 µM unless noted 59.7% | [7]; 10 µM unless noted 60.7% | [8]; 10 µM unless noted 74.3%

COc1cc2c(cc1O)C(=O)CCCC2
inactive: [1]; 10 µM unless noted 94.8% | [2]; 10 µM unless noted 78% | [3]; 10 µM unless noted 99.2% | [4] 92.9% | [5]; 10 µM unless noted 91.2% | [6]; 10 µM unless noted 99.2% | [7]; 10 µM unless noted 74.7% | [8]; 10 µM unless noted 89%

Cc1c(Cl)cc(Cl)c(N)c1Cl
inactive: [1]; 10 µM unless noted 104% | [2]; 10 µM unless noted 112% | [3]; 10 µM unless noted 104% | [4] 101% | [5]; 10 µM unless noted 98.6% | [6]; 10 µM unless noted 103% | [7]; 10 µM unless noted 113% | [8]; 10 µM unless noted 114%

O=C(O)C#Cc1ccc(Cl)cc1
inactive: [1]; 10 µM unless noted 90.7% | [2]; 10 µM unless noted 99.9% | [3]; 10 µM unless noted 106% | [4] 96.8% | [5]; 10 µM unless noted 98.8% | [6]; 10 µM unless noted 102% | [7]; 10 µM unless noted 108% | [8]; 10 µM unless noted 104%

CC1=CC(=O)C=CC1=Nc1ccc(N(C)C)cc1
84.3% (inactive) and 2.64% (active): [6]; 10 µM unless noted
89.9% (inactive) and 6.86% (active): [5]; 10 µM unless noted
69.1% (inactive) and -24.8% (active): [1]; 10 µM unless noted
inactive: [2]; 10 µM unless noted 79% and 27.8% | [4] 105% | [7]; 10 µM unless noted 98.4% and 59.1% | [8]; 10 µM unless noted 83.4% and 25.2%
59.4% (inactive) and 6.47% (active): [3]; 10 µM unless noted

COC(=O)c1nc(N)nc(C(=O)OC)c1C(=O)c1cccc2ccccc12
inactive: [1]; 10 µM unless noted 109% | [2]; 10 µM unless noted 133% | [3]; 10 µM unless noted 108% | [4] 118% | [5]; 10 µM unless noted 94.5% | [6]; 10 µM unless noted 111% | [7]; 10 µM unless noted 106% | [8]; 10 µM unless noted 110%

O=C(O)Cc1cc(=O)[nH]n(-c2ccccc2)c1=O
inactive: [1]; 10 µM unless noted 98.2% | [2]; 10 µM unless noted 103% | [3]; 10 µM unless noted 108% | [4] 108% | [5]; 10 µM unless noted 98.9% | [6]; 10 µM unless noted 101% | [7]; 10 µM unless noted 106% | [8]; 10 µM unless noted 107%

C/C(=C\c1ccccc1)C(O)C(=O)c1nc2ccc([N+](=O)[O-])cc2[nH]c1=O (stereo not drawn)
inactive: [1]; 10 µM unless noted 77.5% | [2]; 10 µM unless noted 78.9% | [3]; 10 µM unless noted 99.5% | [4] 104% | [5]; 10 µM unless noted 79.3% | [6]; 10 µM unless noted 91.4% | [7]; 10 µM unless noted 106% | [8]; 10 µM unless noted 90.3%

CC(C)(C)C1=CC(=O)C(C(C)(C)C)=CC1=O
inactive: [1]; 10 µM unless noted 79.2% and 112% | [2]; 10 µM unless noted 91.7% and 110% | [3]; 10 µM unless noted 97.8% and 110% | [4] 106% and 104% | [5]; 10 µM unless noted 86.5% and 97.2% | [6]; 10 µM unless noted 88.5% and 105% | [7]; 10 µM unless noted 94.4% and 101% | [8]; 10 µM unless noted 110%

CC(=O)Oc1ccc(C2(c3ccc(OC(C)=O)cc3)C(=O)Nc3ccccc32)cc1
-3.15% (active) and 44.8% (inactive): [7]; 10 µM unless noted
active: [1]; 10 µM unless noted -26.3% and -22.5% | [2]; 10 µM unless noted -33.3% and -8.43%
9.09% (active) and 15.1% (inactive): [5]; 10 µM unless noted
inactive: [3]; 10 µM unless noted 110% and 126% | [4] 98.2% and 104% | [6]; 10 µM unless noted 84.9% and 84.5% | [8]; 10 µM unless noted 71.3% and 61.9%

O=[N+]([O-])c1ccc(N2CCN=N2)cc1
inactive: [1]; 10 µM unless noted 67.3% | [2]; 10 µM unless noted 85.3% | [3]; 10 µM unless noted 77.5% | [4] 81.8% | [5]; 10 µM unless noted 87.5% | [6]; 10 µM unless noted 81.7% | [7]; 10 µM unless noted 107% | [8]; 10 µM unless noted 77.3%

COC(=O)c1cc(C(=O)OC)cc([N+](=O)[O-])c1
inactive: [1]; 10 µM unless noted 111% | [2]; 10 µM unless noted 91.6% | [3]; 10 µM unless noted 115% | [4] 102% | [5]; 10 µM unless noted 98% | [6]; 10 µM unless noted 95.3% | [7]; 10 µM unless noted 99.2% | [8]; 10 µM unless noted 112%

CC1CC(O)CC(C)(C)C1.CC1CC(O)CC(C)(C)C1.CC1CC(O)CC(C)(C)C1.CC1CC(O)CC(C)(C)C1.[Ti] (stereo not drawn)
inactive: [1]; 10 µM unless noted 92.7% | [2]; 10 µM unless noted 111% | [3]; 10 µM unless noted 99.6% | [4] 99.8% | [5]; 10 µM unless noted 99.8% | [6]; 10 µM unless noted 99.5% | [7]; 10 µM unless noted 110% | [8]; 10 µM unless noted 103%
